VDR inhibitor: Inhibitors of the vitamin D receptor (VDR): qHTS; 400,000 compounds, 0.93% hits; Potency, µM, inactives show max response, negative = inhibition, most hits filed as inhibitors; Vitamin D3 receptor (Homo sapiens), P11473; VDR-SRC2-3 peptide fluorescence polarization, 2 h; also: potency is read from the fitted curve at half-maximal effect; % is scaled to controls: 0 for no effect and ±100 for the full control effect
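FP read-out; VDR + SRC2-3 coactivator peptide; 23 nl compound by pintool; 2 h RT incubation; reagents held at 4 deg C, protected from light.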
TSHR antag: Antagonists of the Thyroid Stimulating Hormone Receptor: HTS campaign; Thyrotropin receptor (Homo sapiens), P16473; TSHR-expressing cells, TSH-stimulated cAMP HTRF, 2 h; hits give low values; activity change, negative = inhibition, % at 11.5 µM; 330,000 compounds, 0.2% hits; AID 504810, 2011;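 active = activity change below a set negative limit, meaning inhibition stronger than a set level, cut at about -70% in these data; inconclusive = activity change between two set negative limits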; also: % is scaled to controls: 0 for no effect and ±100 for the full control effect
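Inhibition of cAMP made by TSHR-expressing cells under TSH stimulation (4nM final, EC80; 2 h, 37 deg C) is quantified with a one-step lysis HTRF kit, anti-cAMP cryptate versus cAMP-d2.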
TSG101-PTAP inh: qHTS Assay for Iinhibitors of HIV-1 Budding by Blocking the Interaction of PTAP/TSG101; Potency, µM (doses to about 115 µM), for the others: top-dose activity change, negative = inhibition, actives largely listed as inhibitors; Fluorescence polarization, FITC-PTAP peptide / Tsg101 binding; Tumor susceptibility gene 101 protein (Homo sapiens), Q99816; 340,000 tested, under 10 active; active = well fitted inhibition curve with a large enough effect in the main read-out, with a control signal flat, not every such curve was filed as active; inconclusive = small, poorly fitted or top-dose-only effect, or effect the other way, or a change in a side signal; inactive = no such curve, though single readings can be large or run the other way; also: potency is read from the fitted curve at half-maximal effect; % of control where 0% means no effect
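Fluorescence polarization binding of Tsg101 binding domain (10 uM final) to FITC-labeled PTAP peptide (50 nM final) in HEPES pH 7.5 buffer with NaCl, Tween 20, EDTA, TCEP. Compounds added before peptide; binding 20 min at RT.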
PLK1 PBD inh: qHTS for Inhibitors of PLK1-PDB (polo-like kinase 1 - polo-box domain): Primary Screen; Serine/threonine-protein kinase PLK1 (Homo sapiens), P53350; Plk1 PBD binding of FITC phosphopeptide, fluorescence polarization; Potency, µM, without a hit: max response, negative = inhibition, hits mostly inhibitors; AID 720504, 2013; 360,000 compounds, 2.8% hits; also: potency is read from the fitted curve at half-maximal effect; series mostly up to about 57 µM; % is scaled to controls: 0 for no effect and ±100 for the full control effect; nearly all actives have a fitted effect of over 65% in size
Target sequence (P53350 whole entry, looked up, the tested form may be a part): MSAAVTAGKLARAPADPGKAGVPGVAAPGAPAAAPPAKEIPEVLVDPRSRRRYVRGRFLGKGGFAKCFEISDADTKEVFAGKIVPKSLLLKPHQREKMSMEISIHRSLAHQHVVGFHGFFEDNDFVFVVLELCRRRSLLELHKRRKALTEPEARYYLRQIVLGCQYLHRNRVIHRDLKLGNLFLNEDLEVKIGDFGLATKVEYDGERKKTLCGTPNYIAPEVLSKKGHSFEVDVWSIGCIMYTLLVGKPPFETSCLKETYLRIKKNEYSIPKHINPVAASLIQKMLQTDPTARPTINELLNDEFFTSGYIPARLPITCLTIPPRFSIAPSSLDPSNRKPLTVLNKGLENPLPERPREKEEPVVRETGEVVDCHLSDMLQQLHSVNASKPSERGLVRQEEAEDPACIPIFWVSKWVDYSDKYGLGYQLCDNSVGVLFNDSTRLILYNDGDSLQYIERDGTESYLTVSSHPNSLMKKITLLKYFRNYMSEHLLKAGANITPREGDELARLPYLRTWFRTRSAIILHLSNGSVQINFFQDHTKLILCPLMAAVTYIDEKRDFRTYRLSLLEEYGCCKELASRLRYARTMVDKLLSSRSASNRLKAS
uPA generation: qHTS for Inhibitors of Cell Surface uPA Generation. Potency, µM (series often up to 38.3 µM), inactives show at the highest dose activity change, negative = inhibition, actives largely listed as inhibitors. AID 540303, 2011. 330,000 compounds, 0.31% hits. cell surface uPA generation assay, qHTS; active = well fitted inhibition curve with a large enough effect; inconclusive = small, poorly fitted or top-dose-only effect; inactive = no such curve, though single readings can be large or run the other way; tested in mouse RAW 264.7 cells; also: potency is read from the fitted curve at half-maximal effect; % is scaled to controls: 0 for no effect and ±100 for the full control effect; nearly all actives have a fitted effect of over 55% in size
Numbers without * were called inactive; ? = inconclusive; / = no result given; ! = repeats disagree. In the library only some 3.1% were active in any assay of this set; here they are far more common. Unless noted, calls follow the shape of the dose curve; as a rule, active = well fitted curve in the direction sought with a large enough effect; inconclusive = small, poorly fitted or top-dose-only effect, or another doubt; inactive = no such curve, though single readings can be large; an effect the other way counts as inactive or inconclusive.

SMILES	VDR inhibitor	TSHR antag	TSG101-PTAP inh	PLK1 PBD inh	uPA generation
Cc1cc(C)cc(N2C(=O)C3CCCN3C2=S)c1 (stereo not drawn)	-15.8%	6.5	-3.1%	?	-2.9%
CN1C(=O)c2ccccc2Sc2ccc(NC(=O)COc3ccccc3)cc21	23.9%	/	/	/	/
O=c1c2ccccc2nc(N/N=C/c2c(O)ccc3ccccc23)n1O	10.4%	-16.1	-3.2%	29.9µM*	-12.7%
CC(C)n1c(=N)c(C(=O)NCc2cccnc2)cc2c(=O)n3ccccc3nc21	13.6%	/	/	/	/
CC(Oc1cccc(Cl)c1)C(=O)NCc1ccc(S(N)(=O)=O)cc1 (stereo not drawn)	?	-16.4	-4.8%	18.9µM*	-4.1%
OCC1O[C@H]([S-])[C@H](O)[C@@H](O)[C@@H]1O.[Au+] (stereo partly drawn)	2.82µM*	-17.8	/	/	/
CC[C@]1(O)C[C@@H]2CN(CCc3c([nH]c4ccccc34)[C@@](C(=O)OC)(c3cc4c(cc3OC)N(C)C3[C@]45CCN4CC=C[C@](CC)(C45)[C@@H](OC(C)=O)[C@]3(O)C(=O)OC)C2)C1 (stereo partly drawn)	15.6%	/	/	/	/
COc1ccc(-c2nc(CN3CCC(C(=O)NCC4CCCO4)CC3)c(C)o2)cc1OC (stereo not drawn)	-29.8%	1.6	0.3%	21.2µM*	-1.8%
COc1ccc(OCC(=O)NNC(=S)NC(=O)c2ccc([N+](=O)[O-])cc2)cc1	-17.9%	-12.0	-6.7%	23.8µM*	3.4%
CCCNC(=O)C1(C)CCCN(C(=O)c2cc(C)nn2C(C)(C)C)C1 (stereo not drawn)	/	/	/	-8.6%	/
Cn1ccc(C(=O)Nc2sc3c(c2C#N)CCC3)n1	3.3%	23.5	-0.9%	?	9.2%
CCc1c(C)sc(NC(=O)Cn2nc(C)c([N+](=O)[O-])c2C)c1C(N)=O	?	-10.3	-1.6%	5.97µM*	-1.2%
Cc1ccccc1CS(=O)(=O)c1cn(CC(=O)N2CCOCC2)c2ccccc12	-21.7%	8.2	-1.4%	-5.9%	-1.4%
C=CCN(c1ccc(C(=O)Nc2cccc(C)c2)cc1)S(C)(=O)=O	-4.3%	-1.5	4.6%	-16.8%	-4.7%
CCOc1ccccc1CNC(=O)CN1C(=O)c2cccnc2Oc2ccc(Cl)cc21	17.6%	/	/	/	/
COc1ccccc1CN1C(=O)C(=O)c2cccc(C)c21	-0.8%	/	/	/	/
CCOC(=O)c1sc(NS(=O)(=O)c2ccccc2)nc1C	4.0%	2.2	-2.1%	-8.1%	9.2%
CCCCCCSc1ccc([C@H]2N[C@@](CC(C)C)(C(=O)OC)[C@H]3C(=O)N(C)C(=O)[C@@H]23)cc1OC	-27.7%	-8.8	-8.6%	21.2µM*	?
COc1cccc(CNC(=O)CCNC(=O)c2ccc(Br)o2)c1	?	-10.6	-4.6%	13.4µM*	-1.3%
O=C(O)CN1C(=O)/C(=C\c2ccccc2OCc2ccc(Cl)cc2)SC1=S	?	-7.9	-6.0%	29.9µM*	-6.6%
CC[C@]12c3[nH]c4cc(-c5ccco5)ccc4c3CCN1C(=O)[C@@H](CC(=O)NCCC1=CCCCC1)C[C@@H]2C(=O)N1CCN(C(=O)C2CC2)CC1	?	-6.0	-1.4%	21.2µM*	?
CC(C)(C)c1ccc(C2=NC(=O)C(CC(=O)O)S2)cc1 (stereo not drawn)	25.1µM*	-0.6	-1.2%	26.7µM*	0.0%
COc1ccc(NC(=O)CSc2nnc(-c3ccccc3C)n2N)cc1	?	2.7	3.9%	21.2µM*	-7.4%
c1ccc(OCc2nn3c(-c4cccnc4)nnc3s2)cc1	-6.5%	8.1	-1.5%	-1.2%	0.3%
COc1ccccc1C(=O)NC1=NC(c2ccc(Br)cc2)CC(=O)N1 (stereo not drawn)	-0.2%	/	/	/	/
SMILES	VDR inhibitor	TSHR antag	TSG101-PTAP inh	PLK1 PBD inh	uPA generation
COc1ccccc1/C=C/c1nc(S(=O)(=O)c2ccccc2)c(NCCN(C)C)o1	?	36.6	-5.8%	29.9µM*	-5.4%
CCOC(=O)c1cccc(NC(=O)CCc2nnc3ccc(N4CCN(C)CC4)nn23)c1	-12.5%	6.1	-4.0%	23.8µM*	2.5%
OCCNc1nc2ccccc2nc1NCCO	2.7%	-6.7	3.1%	-3.3%	-1.5%
CCOC(=O)C1=C(C)OC(N)=C(C#N)C1c1c(C)nn(-c2ccccc2)c1Cl (stereo not drawn)	70.8µM*	-3.5	-0.7%	-27.4%	-2.7%
CCc1cccc(NC(=O)Cn2nc(-c3cc(C)ccc3C)ccc2=O)c1	-10.1%	/	/	/	/
Cc1cccc(C)c1NS(=O)(=O)c1ccc2c(c1)[C@H]1C=CC[C@H]1[C@@H](c1ccc(Cl)cc1)N2	-21.3%	/	/	/	/
Cc1cccc(NC(=O)C(NS(=O)(=O)c2ccc3c(c2)CCC(=O)N3)c2ccccc2)n1 (stereo not drawn)	-7.4%	4.8	-4.2%	12.6µM*	/
CC(=O)c1c(C)n(-c2cccc(C)c2)c2ccc(OC(=O)COc3ccccc3)cc12	-16.8%	/	/	/	/
CC(=O)NC(=S)NNC(=O)COc1ccc(Br)cc1	-8.5%	8.9	-0.1%	26.7µM*	-19.2%
COc1cc(C)c(C)cc1S(=O)(=O)n1c(C)nc2ccccc21	-21.7%	-3.2	-3.7%	26.7µM*	-1.4%
N#Cc1c(NC(=O)c2cc(C3CC3)on2)sc2c1CCC2	?	1.1	-5.4%	26.7µM*	?
Cn1cccc1/C=C1\SC(=S)N(CC(=O)O)C1=O	-0.1%	-6.0	?	30.3%	15.1%
CCOc1ccc(/C=N/OCC(=O)NCc2ccco2)cc1	?	-6.1	0.1%	15µM*	-4.2%
O=[N+]([O-])c1cc([N+](=O)[O-])c(Oc2cc(F)cc(F)c2)cc1NN1CCCCC1	-27.7%	2.9	1.2%	26.7µM*	-0.5%
O=C(c1ccccc1)c1nn(-c2ccccc2)c(=O)cc1-c1ccccc1	/	/	/	-4.1%	/
COc1cc(C(=O)NCC2CCCO2)ccc1OCc1ccccc1Cl (stereo not drawn)	-3.0%	27.7	/	0.2%	10.2%
CC(C)NCCOc1cccc(Br)c1	-17.1%	-1.6	1.2%	0.6%	9.5%
Cc1c(C(=O)NCc2ccccc2Cl)sc2ncnc(N(C)C3CCCCC3)c12	16.9%	/	/	/	/
O=C(CCNS(=O)(=O)c1ccc2c(c1)CCN2C(=O)C1CC1)Nc1ccc(F)cc1F	12.3%	/	/	/	/
O=[N+]([O-])c1ccc(S(=O)Cc2ccccc2)c([N+](=O)[O-])c1 (stereo not drawn)	?	/	-5.3%	0.752µM*	-11.7%
Cc1ccc(-c2cc(-c3ccccc3)[nH]c(=S)c2C#N)cc1	-6.2%	-8.1	0.1%	?	2.0%
CC(C)c1ccc(-c2csc(NC(=O)c3cccs3)c2C(=O)O)cc1	-19.4%	-17.5	0.2%	33.6µM*	-18.9%
C/C(=N\NC(=O)c1ccc(O)cc1)c1cccc(NC(=O)c2ccccc2C)c1	-13.8%	-9.4	-1.4%	5.6%	10µM*
CC(=O)Nc1sc(N/N=C\c2ccc(O)cc2)nc1-c1cccs1	-22.9%	-1.1	-3.8%	26.7µM*	19.1%
Cc1ccc2oc(=O)n(CC(=O)O)c2c1	-25.6%	3.7	-4.6%	26.7µM*	5.2%
NC(=O)C1CCN(c2nc(-c3ccc([N+](=O)[O-])cc3)cs2)CC1	/	28.5	/	/	/
CC(C)OC(=O)c1c(NS(=O)(=O)c2ccccc2)sc2c1CCCC2	?	-12.6	1.0%	2.67µM*	-0.3%
CCOc1cc(/C=N/NC(=O)c2cccnc2)ccc1OCC(N)=O	?	7.6	0.1%	-14.3%	3.4%
CCC(C)(C)NC(=O)C(c1ccc(C)cc1)N(CCN1CCOCC1)C(=O)CNC(=O)c1cccs1 (stereo not drawn)	-9.4%	-4.6	-0.6%	29.9µM*	-1.4%

Screening results: PubChem BioAssay, National Center for Advancing Translational Sciences (NCATS)
